HSF1 inh: HSF1 inhibition. NIH3T3-HGL HSE-luciferase, MG132-induced, luminescence 8 h; hits give low values. activity change, negative = inhibition, % at 7.5 µM (by protocol). 300,000 compounds, 0.77% hits. AID 2098;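 active means more than half of replicate wells show activity change below -50%, luminescence cut by over half; inconclusive means some wells, but at most half, below -50%; inactive means no replicate well below -50%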;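 further: luciferase reports HSF-1 transcriptional activity via heat shock element; 0% = median of DMSO wells and -100% = zero luminescence signal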
MITF TRPM1 HTS: increases MITF-driven TRPM1 promoter luciferase signal; SK-MEL-5 TRPM1-promoter luciferase, 24 h; % of positive control, neutral wells = 0; activation, % at 12.5 µM; 300,000 compounds, 0.75% hits; AID 588334;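 active means mean activation of at least 80% with every replicate also reaching 80%; inconclusive means mean reaches 80% but some replicate falls short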;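 further: 0% = neutral control wells and 100% = parthenolide positive control wells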
esBAF inh: blocks esBAF chromatin remodeling in mouse ES cells | 350,000 compounds, 2% hits | reporter increase, % at 12.5 µM | AID 602393 | Bmi1-luciferase knock-in reporter, 24 h; 100% = twice the neutral-well signal; in the data active means activation above about 40%; inconclusive means no clear call, values can overlap the other calls;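 further: 0% = median of the plate's neutral control wells and 100% = double that signal; a rise in the Bmi1 reporter signal indicates esBAF inhibition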
Wnt act: Wnt/beta-catenin pathway activation. Wnt/beta-catenin reporter cell assay, activator, plate reader. activation, % at 9.35 µM. 300,000 compounds, 1.2% hits; in the data active means activation above about 30%, passing the limit was not always enough; inconclusive means no clear call, values can overlap the other calls;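 further: 0% = neutral control wells and 100% = positive control wells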
SMARCA2 act: SMARCA2 function activation, primary screen; 370,000 compounds, 1% hits; AID 652017; MG213 cells, MMTV-luciferase reporter, dexamethasone, overnight; activation, % at 9.1 µM; in the data active means activation above about 7.8%;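 further: 0% = vehicle wells and 100% = reference activator wells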
HSF1 activator: increases HSF-1 driven luciferase reporter signal; activation, % at 9 µM; 300,000 compounds, 1.7% hits; NIH3T3-HGL HSF-1 luciferase reporter, MG132, 8 h; 100% = twice DMSO control signal;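 active means mean replicate activation of at least 50% with a set share of replicates each reaching 50%; inconclusive means only one of those two conditions met; inactive means mean below 50% and too few replicates reaching it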;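 further: 0% = median of the neutral control wells and 100% = twice that signal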
The depositor's hits bear a star; ? = inconclusive; nt = no result shown. In the library only some 4.3% were active in any assay of this set; here they are far more common.

SMILES | HSF1 inh | MITF TRPM1 HTS | esBAF inh | Wnt act | SMARCA2 act | HSF1 activator
O=c1c2ccccc2c(-c2ccccc2)nn1Cc1c(Cl)cccc1Cl | 8.6 | 1.8 | -0.1 | -4.9 | -1.1 | 6.3
Cc1ccc(-c2csc3nc(CN(C)Cc4ccccc4)[nH]c(=O)c23)cc1 | 5.8 | 4.7 | -0.3 | -1.7 | -2.0 | 1.1
Cc1n[nH]c(=S)n1/N=C/c1ccc(OCc2ccc(Cl)cc2)cc1 | 9.8 | nt | -10.1 | nt | 0.5 | 48.4
Cc1ccc(NC(=O)c2ccc3nccnc3c2)c(C)c1 | 6.3 | 99.5* | 34.7 | 7.7 | -0.7 | 9.7
c1ccc(-c2ccc(-n3ccnc3)cc2)cc1 | 33.3 | 67.3 | 56.4* | ? | -0.3 | 72.2*
COc1ccc(C(=O)Nc2cc(C)on2)c(OC)c1 | 18.2 | 114.7* | 13.6 | 12.6 | 2.2 | 33.3
O=C(Cc1cccnc1)N[C@@H]1CC[C@@H](CCNS(=O)(=O)c2ccccc2Cl)O[C@@H]1CO | nt | nt | -3.8 | nt | nt | nt
O=C(CN1C(=O)C2C3CCC(C3)C2C1=O)OCC(=O)c1ccc(Br)cc1 (stereo unspecified) | -4.4 | 14.4 | 0.9 | 4.0 | 1.2 | -2.9
O=C(/C=C/NNC(=O)c1ccccc1O)c1ccccc1 | 0.3 | 0.3 | 61.1* | -0.1 | -0.8 | 4.9
CC(C)C#Cc1cnc2c(c1)C(=O)N([C@@H](C)CO)C[C@@H](C)[C@@H](CN(C)C(=O)Nc1ccc(F)cc1)O2 | nt | nt | 35.0 | nt | nt | nt
COc1cc(Cl)ccc1OCc1cc(C(=O)NCC(C)(C)N2CCOCC2)no1 | 17.9 | 38.2 | 31.3 | 6.9 | 1.7 | 32.9
CN1CCC(=O)N([C@H](CSc2ccccc2)c2ccccc2)CC1 | -0.5 | 20.6 | 16.9 | 3.9 | 0.9 | -1.6
CC1CCCN(C(=O)c2ccc(Cl)c(S(=O)(=O)N3CCCCCC3)c2)C1 (stereo unspecified) | nt | 16.2 | 58.4* | 5.1 | -1.5 | nt
Cc1ccc2c(C)c(C(=O)N(C)C(C)c3ccon3)oc2c1C (stereo unspecified) | 24.9 | 108.9* | 51.3* | ? | 5.3 | 20.1
N/C(=N\OC(=O)c1cccc(Cl)c1)c1ccccn1 | -7.7 | 2.5 | nt | -18.3 | 4.5 | 18.0
COCC(=O)Nc1ccc2c(c1)C(=O)N(C)C[C@@H](OC)[C@@H](C)CN(Cc1ccccc1F)[C@H](C)CO2 | nt | nt | -7.5 | nt | nt | nt
COc1ccc(S(=O)(=O)N(C)C[C@@H]2OCCCC[C@@H](C)Oc3ccc(NS(=O)(=O)c4ccccc4)cc3C(=O)N([C@H](C)CO)C[C@H]2C)cc1 | nt | nt | 1.9 | nt | nt | nt
C[C@@H]1CN([C@@H](C)CO)S(=O)(=O)c2ccc(C#CC3CC3)cc2O[C@@H]1CN(C)Cc1ccncc1 | nt | nt | -2.6 | nt | nt | nt
O=c1oc2ccccc2c2c1ncn2CCN1CCOCC1 | -0.9 | nt | 3.5 | 43.6* | -2.5 | 10.2
CC(C)NC(=O)Nc1ccc2c(c1)C(=O)N([C@@H](C)CO)C[C@H](C)[C@@H](CN(C)CC1CCCCC1)O2 | nt | nt | 4.0 | nt | nt | nt
COc1ccc2oc3ccccc3c(=O)c2c1 | 4.6 | 73.0 | 47.7* | 33.3* | 5.0 | 15.9
O=C(Nc1cccc(O)c1)c1cc(-c2ccccc2Cl)on1 | -58.4* | nt | -7.9 | 1.9 | -1.9 | -67.1
O=C(Nc1ccc(Cc2ccc(NC(=O)Nc3cccnc3)cc2)cc1)Nc1cccnc1 | nt | nt | 56.0* | -1.8 | -1.0 | nt
O=C(Nc1nnc(-c2ccccc2)s1)c1ccc(F)cc1 | 11.9 | 83.7* | 46.6* | 12.4 | 2.7 | 25.5
CN(C)C(=O)C[C@H]1C=C[C@H](NC(=O)Nc2cccc(F)c2)[C@@H](CO)O1 | nt | nt | 0.7 | nt | nt | nt
SMILES | HSF1 inh | MITF TRPM1 HTS | esBAF inh | Wnt act | SMARCA2 act | HSF1 activator
O=c1[nH]c(Cc2ccc(F)cc2)nc2scc(-c3ccc(F)cc3)c12 | 9.8 | 6.8 | 47.0* | 2.7 | -4.0 | 37.4
CNC[C@H]1Oc2ccc(NC(=O)NC3CCCCC3)cc2CC(=O)N([C@@H](C)CO)C[C@@H]1C | nt | nt | -4.8 | nt | nt | nt
CCn1c(CSc2nc3ccccc3n2C)nc2ccccc21 | 6.1 | 14.6 | 6.6 | -5.6 | -0.4 | 9.0
COCCNC(=O)c1ccc2c(c1)NC(=O)CS2 | -5.0 | -1.0 | nt | nt | 1.0 | 19.2
O=C(C[C@@H]1C=C[C@H](NC(=O)Nc2cc(F)ccc2F)[C@H](CO)O1)NCc1ccccn1 | nt | nt | -3.0 | nt | nt | nt
N#CC1=C(N)NC(SCC(=O)Nc2ccccc2)=C(C#N)C12CCCCC2 | 39.9 | -1.1 | 17.3 | -3.2 | 0.4 | 71.2*

Source: PubChem BioAssay (several laboratories)
